Results taken from PubChem BioAssay AID1259415 (National Center for Advancing Translational Sciences (NCATS), 2018).
Where “and” joins values, the source holds several entries; their conditions need not be identical. Identical values can stand only once. Among all 410,000 compounds or so, about 18,000 (4.4%) were called active. About 7% were inconclusive and are not listed. Rule as the data show it: active = activity change below about -60%; inconclusive = no clear call, values can overlap the other calls; inactive = above about -39%. The sample as a whole holds a higher share of actives than the screen did. More than one record can exist for a structure, and the calls need not agree.

test: qHTS Assay for inhibitors of the human cytomegalovirus (HCMV); conditions: HFF cells, HCMV-luciferase reporter, 72 h; at 57.5 µM; stronger effect = lower value
Outline: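 Two compound doses tested in HFFs infected with HCMV-luciferase, MOI 1 PFU/cell, 72 h at 37C. Lysate luminescence read with OneGlo; data normalized against buffer-only and 10uM Salinomycin inhibitor controls.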
% is scaled to controls: 0 for no effect and ±100 for the full control effect.

Row | Structure (SMILES) | activity change, negative = inhibition
1 | O=c1c2ccccc2nc(-c2ccccc2)n1-c1ccccn1 | -62.3% (active)
2 | CCCCNC(=O)CSc1nc2cc3c(cc2c(=O)n1CCCCCC(=O)NCc1ccc2c(c1)OCO2)OCO3 | 25.2% (inactive)
3 | CC(=O)c1ccc(N2CCN(S(=O)(=O)c3ccc4c(c3)CC(=O)N4C)CC2)cc1 | -36.7% (inactive)
4 | CC(=O)N1CCCc2cc(S(=O)(=O)N3CCC(C(=O)NCc4ccc(C)cc4)CC3)ccc21 | -4.1% (inactive)
5 | CCN(CC)P(=O)(Oc1cccc(C)c1)N(CC)CC | -101% (active)
6 | CCc1ccc(NC(=O)c2sc3nc4c(cc3c2N)CN(CC)CC4)cc1 | -27.1% (inactive)
7 | CCC1NC(=O)c2cccnc2-n2c1nc1ccc(C)cc1c2=O (stereo unspecified) | -2.47% (inactive)
8 | C[C@]12CC[C@H](O)C[C@H]1CC[C@@H]1C2CC[C@]2(C)[C@@H](C3=CC(=O)OC3)[C@@H](O)C[C@]12O (stereo partly specified) | -99.6% (active)
9 | CCC(=O)N1CCc2cc(Br)cc(S(=O)(=O)NCc3ccc(Cl)cc3)c21 | -9.15% (inactive)
10 | Cc1cccc(OP(=O)(Nc2c(C)n(C)n(-c3ccccc3)c2=O)Oc2cccc(C)c2)c1 | -36.3% (inactive)
11 | CSCCC(c1nnnn1C(C)(C)C)N1CCC(n2c(=O)[nH]c3ccccc32)CC1 (stereo unspecified) | -37.7% (inactive)
12 | CCOC(=O)c1cnc2ccc(F)cc2c1Nc1ccc2c(c1)OCCO2 | -76.3% (active)
13 | Cc1ccc(NC(=O)CN2CCCCC2)c2c1CC(C)(C)O2 | -63% (active)
14 | Cc1nn2c(=O)cc(COC(=O)c3ccccc3NC(=O)COc3ccccc3C)nc2s1 | 31.1% (inactive)
15 | O=C(Nc1ccc(Cl)cc1)c1csc([C@@H]2O[C@H](CO)[C@H](O)[C@H](O)[C@H]2O)n1 | 16.2% (inactive)
16 | CCOc1ccc(NC(=O)Cn2c(=O)n(CCCC(=O)NCc3ccc4c(c3)OCO4)c(=O)c3ccccc32)cc1 | 22.9% (inactive)
17 | CC1CC(C)CN(S(=O)(=O)c2ccc(C(=O)NN3CCOCC3)cc2)C1 (stereo unspecified) | -27.9% (inactive)
18 | Cc1ccc2c(c1)N(CC(=O)N1CCCC(C)C1)C(=O)CO2 (stereo unspecified) | -22.2% (inactive)
19 | CCOc1cccc(CNC(=O)c2ccc(N3CCCC3)c(NC(=O)Nc3ccccc3CC)c2)c1 | -10.9% (inactive)
20 | C[C@@H]1C[C@@H]2O[C@H]2/C=C\C=C\C(=O)Cc2c(Cl)c(O)cc(O)c2C(=O)O1 | -76.2% (active)
21 | COc1cc(NC(=O)c2nc3ccccc3nc2C)cc(OC)c1OC | 22.8% (inactive)
22 | O=C(CC(n1cncn1)C(Cl)(Cl)Cl)c1ccc([N+](=O)[O-])cc1 (stereo unspecified) | -0.398% (inactive)
23 | Cc1c(CN2CCC(CO)(CCOc3ccccc3)CC2)[nH]c2ccc(Cl)cc12 | -92.5% (active)
24 | CN(C)S(=O)(=O)c1ccc(C(=O)N(Cc2cccnc2)c2nc3c(F)cc(F)cc3s2)cc1 | 0% (inactive)
25 | COc1ccc(C2Sc3ccccc3NC3=C2C(=O)c2ccccc23)c(OC)c1OC (stereo unspecified) | -74.4% (active)
26 | CCOc1ccc(C(=O)c2cn(Cc3ccccc3OC)c3ccc(F)cc3c2=O)cc1 | -39% (inactive)

Row | Structure (SMILES) | activity change, negative = inhibition
27 | Cc1cccc(OP(=O)(Oc2cccc(C)c2)OC(c2ccccc2)C(F)(F)F)c1 (stereo unspecified) | 19.6% (inactive)
28 | CN(c1cccc(NC(=O)Nc2ccc(Cl)cc2)c1)S(C)(=O)=O | -81.1% (active)
29 | CN(c1ccc(C(=O)N2CCc3ccccc3C2)cc1)S(C)(=O)=O | 5.34% (inactive)
30 | O=C(CN1CCCCCC1)Nc1ccc(Br)cc1Br | 32.3% (inactive)
31 | CN1CCC[C@@H]1CCO[C@](C)(c1ccccc1)c1ccc(Cl)cc1 | -62.4% (active)
32 | CCSc1nnc(NC(=O)c2cc(=O)c3cc(C)c(C)cc3o2)s1 | 1.6% (inactive)
33 | Cc1ccc(O)c(NC(=O)c2cc(-c3ccc(F)cc3)no2)c1 | -17.5% (inactive)
34 | CCC(=O)N1CCc2cc(Br)cc(S(=O)(=O)CCC(=O)N3CCN(c4ccc(F)cc4)CC3)c21 | 25.8% (inactive)
35 | CCC(=O)c1cc(F)ccc1OCC(=O)Nc1ccc2c(c1)OCCO2 | -17.8% (inactive)
36 | CC(C)C(c1nnnn1Cc1ccccc1)N1CCC(C(N)=O)CC1 (stereo unspecified) | 55.3% (inactive)
37 | CCN(CC)c1ccc(NC(=O)CN2CCN(CC(=O)Nc3ccc(Cl)cc3)CC2)cc1 | 18% (inactive)
38 | CC1(C(=O)NCc2cccc3ccccc23)CCN1Cc1ccc(-c2ccccc2)o1 (stereo unspecified) | -20.5% (inactive)
39 | CC(=O)c1cccc(NC(=O)c2nc(-c3ccccc3)n(-c3cccc(C)c3)n2)c1 | -18.5% (inactive)
40 | Cn1nnnc1SCCCNCc1ccc(Cl)cc1 | 5.82% (inactive)
41 | CCCc1cc(=O)n2[nH]c(C)c(-c3ccc(Cl)cc3)c2n1 | 4.01% (inactive)
42 | COc1cc(C2OC(c3cc(OC)c(OC)c(OC)c3)C(C)C2C)cc(OC)c1OC (stereo unspecified) | 54.8% (inactive)
43 | COc1ccc(C(=O)C[n+]2ccc(C)cc2)cc1 | 72% (inactive)
44 | O=C(NC1CC(=O)N(c2ccc(Cl)cc2)C1)C1CCCC1 (stereo unspecified) | 16.2% (inactive)
45 | C[C@H](CO)N1C[C@H](C)[C@H](CN(C)CC2CC2)Oc2ccc(NC(=O)CCN3CCOCC3)cc2C1=O | -26.7% (inactive)
46 | COc1ccc(C(=O)COC(=O)CN2C(=O)C3CC=CCC3C2=O)c(OC)c1 (stereo unspecified) | -5.28% (inactive)
47 | O=C(NCc1ccccc1Cl)C1CCN(c2ncnc3c2nc2n3CCCCC2)CC1 | 0% (inactive) and -68.9% (active)
48 | CCOc1ccc(CCN2C(=O)C(=O)N([C@@H](CC(C)C)CN3CCC[C@H]3CN3C(=O)C(=O)NC[C@@H]3Cc3ccccc3)C[C@@H]2CC(C)C)cc1 | -7.85% (inactive)
49 | COc1cc(NC(=O)C2=CC(c3ccc(C)cc3)=NS(=O)(=O)N2C)cc(OC)c1OC | 8.94% (inactive)
50 | CCOC(=O)c1cccc(NC(=O)C2CCN(c3ncnc4c3nc3n4CCCCC3)CC2)c1 | 4.29% (inactive)
51 | CC(=O)Nc1cccc(NC(=O)c2ccc3c(c2)CCN3S(C)(=O)=O)c1 | 40.6% (inactive)
52 | CN(C)c1ccc(NC(=O)CSc2nc(-c3ccco3)cc(C(F)(F)F)n2)cc1 | 13.1% (inactive)

Row | Structure (SMILES) | activity change, negative = inhibition
53 | O=S(=O)(c1ccc(Cl)cc1)c1nnn2c1nc(NC1CCCC1)c1sccc12 | 21.2% (inactive)
54 | Cc1ccc(F)cc1S(=O)(=O)N1CCC(c2nc3ccccc3s2)CC1 | -23.3% (inactive)
55 | Cc1cc(Nc2cccc(C(F)(F)F)c2)nc2ccc(NC(=O)c3ccc(=O)[nH]c3)cc12 | -15.4% (inactive)
56 | CC(=O)[C@@]12O[C@@H]1C[C@H]1[C@@H]3CC[C@H]4C[C@@H](O)CC[C@]4(C)[C@H]3CC[C@@]12C | -16% (inactive)
57 | Cc1cccc(S(=O)(=O)c2cn(Cc3ccccc3)c3cc(N4CCOCC4)c(F)cc3c2=O)c1 | 17.2% (inactive)
58 | C[C@H](CO)N1C[C@H](C)[C@H](CN(C)C(=O)c2ccncc2)OCc2ccccc2-c2c(n(C)c3ccccc23)C1=O | -0.378% (inactive)
59 | CCOC(=O)c1c(NC(=O)c2cc(-c3ccc(Cl)cc3)on2)sc2c1CCCC2 | 3.67% (inactive)
60 | CCOC(=O)c1c(-c2cccc(C)c2)csc1NC(=O)c1c(-c2ccccc2)noc1C | -94% (active)
61 | Cc1cc2ccccc2n1CCNC(=O)c1ccc(F)cc1 | 0.319% (inactive)
62 | CC1(C(=O)NNC(=S)NCC2CCCO2)CC1(Cl)Cl (stereo unspecified) | -5.76% (inactive)
63 | COc1ccc(C(=O)Nc2onc3c2CCCC3)cc1 | 1.09% (inactive)
64 | CCOc1cc(-c2noc(CCCC(=O)NC3CCCCC3)n2)ccc1OC | -89.7% (active)
65 | CC1=CC(=C(C#N)c2nc3ccccc3s2)C=C(C)N1c1ccc(F)cc1F | -64.6% (active)
66 | Cc1c(CNC2CCCCC2)c(C(=O)O)c(C)n1Cc1cccc(Cl)c1 | -85.4% (active)
67 | CCCCCOC(=O)C1=C(C)Nc2nnnn2C1c1ccc(OC)c(OC)c1OC (stereo unspecified) | 13.7% (inactive)
68 | CC(C)CNc1ncnc2c1nnn2C | -27.2% (inactive)
69 | Cc1cc(Nc2ccc(Br)cc2F)n2ncnc2n1 | 3.15% (inactive)
70 | Cc1nc(-c2nnc(SCC(=O)Nc3cc(C(F)(F)F)cc(C(F)(F)F)c3)n2C)cs1 | 18.5% (inactive)
71 | CCOC(=O)c1cnc2c(C)cc(C)cc2c1Nc1ccc(N2CCOCC2)cc1 | 6.54% (inactive)
72 | Cc1oc2ncnc(N3CCCCC3)c2c1C(=O)N1CCN(c2cccc(Cl)c2)CC1 | 2.67% (inactive)
73 | CCOC(=O)CNC(=O)N1Cc2cc(N3CCCCC3)ccc2-n2nncc2C1 | -62.1% (active)
74 | CC1COc2ccccc2N1S(=O)(=O)c1ccccc1 (stereo unspecified) | -16.1% (inactive)
75 | N#Cc1ccccc1Cn1cnc2nc3c(cc2c1=O)CCCC3 | 21.2% (inactive)
76 | CCOC(=O)C1CCN(C(=O)CSc2c3c(nc4ccc(Cl)cc24)CCCC3)CC1 | 92.3% (inactive)
